From PubChem BioAssay AID589 (National Center for Advancing Translational Sciences (NCATS), 2007)
Hit rate of the full screen: of about 59,000 compounds, about 6,200 (11%) were called active. Another 9% or so got no clear call; they are omitted. No stated cut-off is given here; in the data, active means max dye-equivalent concentration above about 10 nM; inconclusive means mostly about 1.1 nM to 9.6 nM; inactive means weaker than that. The list comes from a sample in which actives are over-represented; it also holds similar structures and randomly drawn compounds.

assay: qHTS Assay for Spectroscopic Profiling in 4-MU Spectral Region; conditions: compound autofluorescence, 340/450 nm, 4-MU equivalents; active compounds read high
How it was run: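 Compounds in 100 mM Tris, pH 8.0, sat 15 min at room temperature before fluorescence was read at 340 nm excitation/450 nm emission; a per-plate six-point 4-MU standard curve converted signals to dye-equivalent concentration at each compound concentration.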

Max dye-equivalent concentration, active:
CC(C)c1nc(N2CCOCC2)c(C#N)c2c1COC(C)(C)C2 140 nM, CCc1nc(Nc2ccc3nccnc3c2)c2oc3ccccc3c2n1 55 nM, COc1ccc(OC)c2c(N)c(C#N)c(C(F)(F)C(F)(F)F)nc12 140 nM, COc1ccc2[nH]c(=O)c(CN(CC3CCCO3)C(=O)Nc3ccccc3)cc2c1 (stereo not given) 110 nM, CCOc1ccc2nc(NCCNS(=O)(=O)c3ccccc3)c(C#N)cc2c1 110 nM, Cn1c(SCc2c(F)cccc2Cl)nnc1-c1cnccn1 17 nM, C/C(N)=C(\C#N)C(=O)NCCc1ccccn1 46 nM, N#Cc1cccc(-c2nc3cnc(N4CCNCC4)nc3n(C3CC3)c2=O)c1 300 nM, CCOc1ccc2[nH]c(=O)c(CN(Cc3nnnn3Cc3ccccc3)CC3CCCO3)cc2c1 (stereo not given) 120 nM, Cc1nc2cnc(N3CCNCC3)nc2n(Cc2ccc(F)cc2)c1=O 98 nM, CCc1cc(=O)oc2cc(C)cc(OC(C)C(=O)O)c12 (stereo not given) 82 nM

Max dye-equivalent concentration, inactive:
Cn1c(CCN2CCCCCC2)nc2cc(NC(=O)Nc3ccccc3)ccc21, O=C1CN(C(=O)COC(=O)C2CC(=O)N(Cc3ccco3)C2)c2ccccc2N1 (stereo not given), CCOC(=O)N1CCN(C(=O)C2CCN(S(C)(=O)=O)CC2)CC1, CCOC(=O)C(C(=O)OCC)C(C#N)c1ccccc1 (stereo not given), Cc1ccc(C(=O)N2CCCCCC2)cc1Br, Cn1cc(-c2nc3cncnc3n(-c3ccccc3)c2=O)c2ccccc21, C=CCNC(=O)c1ccc(C)c(Br)c1, Cc1ccc(-c2c3c(=O)n(C)c(=O)n(C)c3cn2-c2ccccc2O)cc1, CC(=O)OCC(=O)[C@@]1(O)CC[C@@H]2[C@H]3CCC4=CC(=O)C=C[C@]4(C)[C@]3(F)[C@@H](O)C[C@@]21C, CCCCOc1ccc(-c2nnc(-c3ccco3)o2)cc1, O=C(Nc1cccc(Cl)c1)OCc1ccccn1, O=C(c1cc(C(F)(F)F)cc(C(F)(F)F)c1)N1CCC2(CCCN(c3ccccn3)C2)CC1, O=C(Nc1ccc2c(c1)OCCO2)C1CCCN(c2ncccn2)C1 (stereo not given), C=CCn1c(C(C)NC(=O)CC)nc2ccccc21 (stereo not given), CC(C)C1Cc2c(sc3c2c(=O)n(-c2ccccc2)c2nncn32)CO1 (stereo not given), Cc1ccccc1C(OCC(O)CN1CCCCC1CCO)c1ccccc1 (stereo not given), COc1ccc(C(=O)n2nc(-c3ccc(Cl)cc3)nc2N)cc1OC, CCCCNC(=O)c1c[nH]c2ccc(S(=O)(=O)Nc3ccc(OCC)cc3)cc2c1=O, COc1ccc(C(CNC(=O)c2cccnc2SC)N2CCOCC2)cc1 (stereo not given), O=C(OCCN1CCOCC1)C1(c2ccccc2)CCCCC1, COc1ccc(-c2nc(SCC(=O)N3CCOCC3)n[nH]2)cc1, CCOC(=O)N1CCN(S(=O)(=O)c2cc3c(cc2C)NC(=O)CO3)CC1, COc1ccccc1N1CCN(C(=O)c2ccc(S(=O)(=O)N3CCCCC3)cc2)CC1, CN(C)CCNC(CC(=O)Nc1ccc(Cl)c(Cl)c1)C(=O)O (stereo not given), COc1ccccc1N1CCN(Cc2nnnn2CCc2ccccc2)CC1, CCOC(=O)c1cc(NC(=O)c2cccnc2)cc(C(=O)OCC)c1, Cc1ccc(CNC(=O)C2CC(=O)N(C3CCCCCCC3)C2)cc1 (stereo not given), Oc1c(CN2CCOCC2)ccc(CN2CCOCC2)c1O, CC(=O)c1cccc(NC(=O)N2CCCC2C(=O)NCCC(C)C)c1 (stereo not given), COc1ccc2c(c1OC)C(=O)OC2c1c(O)nc(SC)n(-c2ccccc2)c1=O (stereo not given), COC(=O)[C@H](C)NC(=O)Nc1ccc(OC(F)(F)F)cc1, Cc1cc(C(F)(F)F)c(C#N)c(SCC(=O)NC2CC2)n1, COc1ccc(CCNC(=O)CSc2nnc(-c3cccc(F)c3)o2)cc1OC, Cc1nc(NC(=O)C23CCC(C)(C(=O)O2)C3(C)C)sc1C (stereo not given), COc1ccc(OC)c(NC(=O)CN2CCN(C(=O)c3ccco3)CC2)c1, Cc1ccc2cc(C#N)c(SCC(=O)NCC3CCCO3)nc2c1C (stereo not given), COc1ccc(-c2cc(C(F)(F)F)nc(SCCC(=O)NCc3ccco3)n2)cc1, Cc1ccc(Oc2nc3ccccc3n3c(C)nnc23)cc1, O=C(Nc1ccccc1F)C1C2C=CC3(O2)C1C(=O)N(c1cccnc1)C3C(=O)NC1CCCCC1 (stereo not given), O=C(Nc1c[nH]c(=O)[nH]c1=O)Oc1ccccc1, CCCC(=O)Nc1ccc(Cl)c(NC(=O)c2ccc(Br)o2)c1, CC1CCCCC1NC(=O)CSc1nnc(N)s1 (stereo not given), O=C1CCCc2c1[nH]c1ccc(Br)cc21, CCc1nnc(NC(=O)c2c(O)c3c([nH]c2=O)CCCC3)s1, O=C(NC1CC2CCCC(C1)N2C(=O)N1CCCCC1)C1CCCCC1 (stereo not given), O=S(=O)(NCc1cccnc1)c1ccc(Br)s1, Cc1nn(CC(=O)Nc2ccc3c(c2)nc(CN2CCCCC2)n3C)c(=O)c2ccccc12, CCOC(=O)N1CCN(C(=O)c2ccc(S(=O)(=O)c3ccc(C)cc3)c(NC(C)=O)c2)CC1, CCC(C)(C)n1nnnc1C(c1cccs1)N1CCN(Cc2ccccc2)CC1 (stereo not given), CC(C)N(C(=O)COC(=O)c1ccccc1C(=O)N1CCN(c2ccc(F)cc2)CC1)C(C)C, COc1cc2c(cc1OC)C(c1ccncc1)CC(=O)N2 (stereo not given), COc1ccccc1CN1CC2(CCN(S(=O)(=O)c3ccccc3)CC2)C1, COCc1[nH]nc2c1C(C1C=CCCC1)C(C#N)=C(N)O2 (stereo not given), CC(=O)c1sc2nc(SCC(=O)N3CCCCC3)[nH]c(=O)c2c1C, CCc1ccc(NC(=O)CSc2nnc(-c3cnccn3)n2Cc2ccco2)cc1, COc1cccc(NC(=O)CN(C)S(=O)(=O)c2ccc(C)cc2)c1, Cn1c(Cc2csc(N)n2)nnc1SC/C=C/c1ccccc1, O=C(Cn1cnc2c(cnn2-c2ccccc2)c1=O)NCc1ccccc1, COc1ccc(-c2nnc(SCC(=O)c3ccco3)n2-c2ccccc2)cc1
